The structures appear in SMILES notation. Values joined by “and” are separate entries in the source; they are usually repeats but may differ in a detail not shown here. Identical values can stand only once. A number with no mark means an inactive call. Inconclusive results are not listed. Active and inactive are the calls of the source. Unless noted, calls follow the shape of the full dose curve.

Test [1] is described as follows: qHTS assay to identify small molecule agonists of the sonic hedgehog signaling (Shh) pathway (AID 1259368).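 Also: NIH/3T3-derived 3T3Gli1-Luc cells carrying a stable Gli1-driven firefly luciferase reporter; series mostly up to about 92 µM; nearly all actives have a fitted effect of over 15% in size.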 An outline of the steps: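 Cells of a mouse NIH/3T3 clone stably expressing luciferase under the Gli1 transcriptional response element are exposed to test chemicals for 24 hr at 37 C. Pathway activation is detected as a rise in luminescence.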
(qHTS replaces the single test concentration by a dilution series.)

Test [2] in a line: qHTS assay to identify small molecule antagonists of the sonic hedgehog signaling (Shh) pathway (AID 1259369). Also: nearly all actives have a fitted effect of over 45% in size. Also: potency is read from the fitted curve at half-maximal effect. In a few lines: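 Cells are plated and held 4hr at 37 C, compounds (DMSO) are pinned in, conditioned medium is added to stimulate the pathway, and after 24hr luciferase reagent is added for 30min before luminescence is read.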
Test [3] deals with Estrogen receptor beta (Homo sapiens) (UniProt Q92731). Briefly: qHTS assay to identify small molecule agonists of the estrogen receptor beta (ER-beta) signaling pathway (AID 1259377; active = well fitted activation curve with a large enough effect in the signal ratio in the repeat runs, not every such curve was filed as active; the % refers to the signal ratio). In a few lines: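 Reporter cells (HEK293T, ER-beta-UAS-bla) receive compounds or DMSO after a 6 hr pre-incubation. They then incubate 16 hr at 37C/5% CO2, and fluorescence from LiveBLAzer B/G substrate is measured after 2 hours at room temperature.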
Estrogen receptor beta (Homo sapiens), sequence (Q92731 whole entry, looked up): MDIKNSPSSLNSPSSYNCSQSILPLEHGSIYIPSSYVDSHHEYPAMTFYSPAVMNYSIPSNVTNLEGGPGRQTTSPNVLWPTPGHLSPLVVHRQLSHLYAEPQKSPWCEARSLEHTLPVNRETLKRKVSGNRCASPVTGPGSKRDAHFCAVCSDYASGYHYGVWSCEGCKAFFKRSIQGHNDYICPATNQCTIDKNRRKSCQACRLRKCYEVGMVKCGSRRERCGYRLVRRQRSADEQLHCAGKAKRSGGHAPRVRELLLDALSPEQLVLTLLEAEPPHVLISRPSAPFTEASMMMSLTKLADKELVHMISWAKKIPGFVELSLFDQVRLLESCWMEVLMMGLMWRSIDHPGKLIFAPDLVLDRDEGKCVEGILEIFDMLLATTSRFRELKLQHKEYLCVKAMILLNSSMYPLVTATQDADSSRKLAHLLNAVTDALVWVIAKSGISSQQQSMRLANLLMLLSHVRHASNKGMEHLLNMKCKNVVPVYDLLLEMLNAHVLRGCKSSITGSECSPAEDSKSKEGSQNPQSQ

Test [4] shares this target. Nature of the test: qHTS assay to identify small molecule antagonists of the estrogen receptor beta (ER-beta) signaling pathway (AID 1259378; active = well fitted inhibition curve with a large enough effect in the signal ratio in the repeat runs, not every such curve was filed as active; the % refers to the signal ratio). In a few lines: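 ER-beta-UAS-bla HEK293T cells in 2% charcoal-stripped FBS medium treated with compound plus 1nM final 17-beta-estradiol for 16 hr at 37C. Beta-lactamase reporter read by FRET substrate fluorescence after 2 hours at room temperature.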

Test [5] is described as follows: qHTS assay to identify small molecule agonists of the androgen receptor (AR) signaling pathway in the presence of an antagonist - cell viability counter screen (AID 1259379; active = well fitted curve in the direction sought with a large enough effect in the repeat runs; an effect the other way counts as inactive or inconclusive;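 also: MDA-kb2 human breast cancer cells carrying an MMTV luciferase reporter; series mostly up to about 92 µM; nearly all actives have a fitted effect of over 25% in size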). An outline of the steps:
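Cytotoxicity is assessed by CellTiter-Fluor in MDA-kb2 cells carrying an MMTV-driven luciferase reporter. Cells receive 3.0uM nilutamide plus compounds at 15 concentrations and incubate 16 hr at 37C without CO2 before fluorescence reading.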

The nature of test [6]: qHTS assay to identify small molecule agonists of the estrogen receptor beta (ER-beta) signaling pathway - cell viability counter screen (AID 1259380; active = well fitted curve in the direction sought with a large enough effect in the repeat runs; an effect the other way counts as inactive or inconclusive; also: nearly all actives have a fitted effect of over 30% in size). An outline of the steps:
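Cytotoxicity is measured in parallel with the reporter screen: after 16 hr compound exposure at 37C and a 2 hr LiveBLAzer step, CellTiter-Glo is added to the same ER-beta-UAS-bla HEK293T wells and luminescence read after 30 min.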

Test [7] addresses Androgen receptor (Homo sapiens) (UniProt P10275). Nature of the test: qHTS assay to identify small molecule agonists of the androgen receptor (AR) signaling pathway in the presence of an antagonist (AID 1259381). Also: nearly all actives have a fitted effect of over 15% in size. Also: potency is read from the fitted curve at half-maximal effect. In a few lines: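 Agonist-mode confirmation screen: human MDA-kb2 cells stably expressing luciferase under an MMTV promoter bearing AR and GR response elements, co-treated with 3.0uM nilutamide (final). Luminescence measured after 16hr compound incubation.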

The nature of test [8]: qHTS assay to identify small molecule antagonists of the estrogen receptor beta (ER-beta) signaling pathway - cell viability counter screen (AID 1259382; active = well fitted curve in the direction sought with a large enough effect in the repeat runs; an effect the other way counts as inactive or inconclusive; also: series mostly up to about 92 µM; nearly all actives have a fitted effect of over 55% in size). An outline of the steps: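 Cytotoxicity counter screen multiplexed with the beta-lactamase antagonist assay: GripTite HEK293T ER-beta-bla cells were treated 16 hr with test chemicals in the presence of 1nM 17-beta-estradiol, and viability was measured by CellTiter-Glo.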

The target in test [9] is Estrogen receptor (Homo sapiens) (UniProt P03372). Briefly: qHTS assay to identify small molecule agonists of the estrogen receptor alpha (ER-alpha) signaling pathway in the presence of an antagonist (AID 1259383). Also: top concentration of the series differs between compounds; nearly all actives have a fitted effect of over 15% in size. An outline of the steps:
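Agonist-mode confirmation in the presence of the ER antagonist ICI-182,780 at 10.0nM final. Breast-derived VM7Luc4E2 reporter cells were exposed to compounds for 22hr, and ERE-driven luciferase was quantified by luminescence.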

Test [10] is described as follows: qHTS assay to identify small molecule agonists or antagonists of the thyroid stimulating hormone receptor (TSHR) signaling pathway - wild type cell line counter screen (AID 1259384). In a few lines: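 Wild-type Hek293 cells, 800/well, 18 h at 37C, then compound with Ro20-1724 for 30 min RT. cAMP by HTRF (cAMP-d2/anti-cAMP cryptate), 1 h RT, fluorescence read. 15 concentrations, triplicates.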

Test [11] concerns the target Thyrotropin receptor (Homo sapiens) (UniProt P16473). Briefly: qHTS assay to identify small molecule antagonists of the thyroid stimulating hormone receptor (TSHR) signaling pathway (AID 1259385). Also: nearly all actives have a fitted effect of over 20% in size. An outline of the steps:
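TSHR-HEK293 cells (800/well) plated 18 h, then compounds with Ro20-1724 and TSH at 1.5 ng/mL final, 30 min at room temperature. cAMP quantified by HTRF (cAMP-d2/anti-cAMP-cryptate, 1 h); 15 concentrations in triplicate.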

The nature of test [12]: qHTS assay to identify small molecule agonists of the estrogen receptor alpha (ER-alpha) signaling pathway in the presence of an antagonist - cell viability counter screen (AID 1259386; active = well fitted curve in the direction sought with a large enough effect in the repeat runs; an effect the other way counts as inactive or inconclusive;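 also: series mostly up to about 92 µM; cells exposed to compounds for 22 h at 37 °C before the viability read; nearly all actives have a fitted effect of over 30% in size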). An outline of the steps: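 Cytotoxicity was measured in parallel with the ERE-luciferase agonist screen, in the same wells. The cells were VM7Luc4E2, which endogenously express ER-alpha, and treatment was with compounds plus 10.0nM ICI-182,780 for 22hr.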

Test [13] has as its target Progesterone receptor (Homo sapiens) (UniProt P06401). Nature of the test: qHTS assay to identify small molecule agonists of the progesterone receptor (PR) signaling pathway (AID 1346784). Also: nearly all actives have a fitted effect of over 30% in size. In a few lines: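 Reporter assay, GripTite PR-UAS-bla HEK 293T cells: 16 hr exposure to DMSO-dissolved compounds at 37C, 5% CO2, in steroid-depleted (2% charcoal-stripped FBS) medium; beta-lactamase measured by FRET fluorescence.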

The target is the same in test [14]. Nature of the test: qHTS assay to identify small molecule antagonists of the progesterone receptor (PR) signaling pathway (AID 1346795; active = well fitted inhibition curve with a large enough effect in the signal ratio in the repeat runs, not every such curve was filed as active; the % refers to the signal ratio; also: potency is read from the fitted curve at half-maximal effect). An outline of the steps: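 Stimulus R5020 at 1 nM final; cells HEK293T PR-UAS-bla; medium with 2% charcoal-stripped FBS; compound exposure 16 hr at 37C, 5% CO2; detection by FRET beta-lactamase substrate, 2 hr, room temperature.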

Test [15] in a line: qHTS assay to identify small molecule antagonists of the progesterone receptor (PR) signaling pathway - cell viability counter screen (AID 1346798; active = well fitted curve in the direction sought with a large enough effect in the repeat runs; an effect the other way counts as inactive or inconclusive; also: series mostly up to about 92 µM; nearly all actives have a fitted effect of over 50% in size). An outline of the steps: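 In the same plates used for the beta-lactamase readout, cell viability of compound- and R5020-treated PR-UAS-bla HEK293T cells (16 hr, 37C) was assessed by CellTiter-Glo luminescence.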
The nature of test [16]: qHTS assay to identify small molecule agonists of the progesterone receptor (PR) signaling pathway - cell viability counter screen (AID 1346799). Also: nearly all actives have a fitted effect of over 45% in size. In a few lines:
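Multiplexed viability read: CellTiter-Glo luminescence, 30 min RT, following LiveBLAzer FRET measurement on PR-UAS-bla HEK293T cells exposed to compounds 16 hr.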

A short description of test [17]: qHTS assay to identify small molecule antagonists of the TGF-beta/Smad signaling pathway - cell viability counter screen (AID 1346824; active = well fitted curve in the direction sought with a large enough effect in the repeat runs; an effect the other way counts as inactive or inconclusive; also: nearly all actives have a fitted effect of over 50% in size; also: potency is read from the fitted curve at half-maximal effect). In a few lines: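 SBE-bla HEK 293T cells, incubated overnight, then compound plus 0.25 ng/mL TGF-beta1 (stock added) for 5 hr at 37 C. Viability was read in the same wells by CellTiter-Glo luminescence after 30 min at room temperature.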

Test [18] can be described thus: qHTS assay to identify small molecule agonists of the TGF-beta/Smad signaling pathway - cell viability counter screen (AID 1346829; active = well fitted curve in the direction sought with a large enough effect in the repeat runs; an effect the other way counts as inactive or inconclusive; also: top concentration of the series differs between compounds; nearly all actives have a fitted effect of over 45% in size). In a few lines: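 SBE-bla HEK 293T cells plated overnight, compound exposure 5 hr at 37 C. Viability read in the same wells by CellTiter-Glo luminescence after 30 min at room temperature, following the beta-lactamase read.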
Test [19] can be described thus: qHTS assay to identify small molecule agonists of the TGF-beta/Smad signaling pathway (AID 1346859; active = well fitted activation curve with a large enough effect in the signal ratio in the repeat runs, not every such curve was filed as active; the % refers to the signal ratio; also: series mostly up to about 77 µM). An outline of the steps: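 Screening used HEK 293T SBE-bla cells at 4,000/well. Test agents: 5 hr, 37 C. Detection: FRET substrate, 2 hr RT, then excitation 405 nm with emissions at 460 and 530 nm.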
The target in test [20] is Thyrotropin-releasing hormone receptor (Homo sapiens) (UniProt P34981). Briefly: qHTS assay to identify small molecule antagonists of the thyrotropin-releasing hormone receptor (TRHR) signaling pathway (AID 1346877; active = well fitted inhibition curve with a large enough effect in the repeat runs, not every such curve was filed as active; also: series mostly up to about 51 µM). An outline of the steps:
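Antagonism is measured as suppression of the calcium response to 1 nM TRH in TRHR-HEK293 cells that have been dye-loaded for 2 h at 37 °C after overnight plating. Each compound is tested at 15 concentrations in triplicate.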

Androgen receptor (Homo sapiens), sequence (P10275 whole entry, looked up): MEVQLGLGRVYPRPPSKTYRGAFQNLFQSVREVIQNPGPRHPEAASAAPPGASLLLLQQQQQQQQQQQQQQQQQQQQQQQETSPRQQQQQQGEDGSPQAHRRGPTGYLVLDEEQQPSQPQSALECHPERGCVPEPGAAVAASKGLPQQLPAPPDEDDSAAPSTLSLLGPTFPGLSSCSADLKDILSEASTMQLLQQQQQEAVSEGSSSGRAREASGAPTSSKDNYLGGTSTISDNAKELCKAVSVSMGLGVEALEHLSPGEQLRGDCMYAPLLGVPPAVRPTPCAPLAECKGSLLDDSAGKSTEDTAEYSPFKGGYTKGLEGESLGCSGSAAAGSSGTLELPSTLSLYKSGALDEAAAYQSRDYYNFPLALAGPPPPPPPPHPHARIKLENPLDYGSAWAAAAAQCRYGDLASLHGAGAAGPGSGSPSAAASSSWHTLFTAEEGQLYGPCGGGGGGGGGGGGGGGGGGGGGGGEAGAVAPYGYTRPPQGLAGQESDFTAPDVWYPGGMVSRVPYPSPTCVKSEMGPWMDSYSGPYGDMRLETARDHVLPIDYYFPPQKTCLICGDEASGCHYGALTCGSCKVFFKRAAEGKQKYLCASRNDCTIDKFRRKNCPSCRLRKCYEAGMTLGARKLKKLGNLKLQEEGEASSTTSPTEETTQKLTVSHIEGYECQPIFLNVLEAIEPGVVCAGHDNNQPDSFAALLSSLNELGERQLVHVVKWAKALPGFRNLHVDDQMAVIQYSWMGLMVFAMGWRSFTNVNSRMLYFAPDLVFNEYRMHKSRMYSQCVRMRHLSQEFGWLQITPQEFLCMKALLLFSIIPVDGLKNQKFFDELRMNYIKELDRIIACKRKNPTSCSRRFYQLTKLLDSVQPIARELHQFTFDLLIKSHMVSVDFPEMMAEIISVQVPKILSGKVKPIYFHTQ
Estrogen receptor (Homo sapiens), sequence (P03372 whole entry, looked up): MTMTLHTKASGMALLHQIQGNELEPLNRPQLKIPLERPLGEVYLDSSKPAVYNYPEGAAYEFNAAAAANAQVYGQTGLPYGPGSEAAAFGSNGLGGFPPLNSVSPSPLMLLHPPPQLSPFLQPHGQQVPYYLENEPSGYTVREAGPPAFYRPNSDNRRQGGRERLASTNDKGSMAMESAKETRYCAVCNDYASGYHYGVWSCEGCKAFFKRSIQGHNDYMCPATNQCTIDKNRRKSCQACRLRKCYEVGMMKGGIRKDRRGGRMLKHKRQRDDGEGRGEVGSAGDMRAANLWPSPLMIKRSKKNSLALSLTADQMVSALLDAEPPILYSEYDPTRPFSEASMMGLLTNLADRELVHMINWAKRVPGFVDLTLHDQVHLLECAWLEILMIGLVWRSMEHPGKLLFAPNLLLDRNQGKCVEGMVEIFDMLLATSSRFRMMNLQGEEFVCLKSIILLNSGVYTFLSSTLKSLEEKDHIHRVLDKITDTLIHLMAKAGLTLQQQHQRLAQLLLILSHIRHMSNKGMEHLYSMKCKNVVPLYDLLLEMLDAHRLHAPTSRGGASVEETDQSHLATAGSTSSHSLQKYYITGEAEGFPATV
Thyrotropin receptor (Homo sapiens), sequence (P16473 whole entry, looked up): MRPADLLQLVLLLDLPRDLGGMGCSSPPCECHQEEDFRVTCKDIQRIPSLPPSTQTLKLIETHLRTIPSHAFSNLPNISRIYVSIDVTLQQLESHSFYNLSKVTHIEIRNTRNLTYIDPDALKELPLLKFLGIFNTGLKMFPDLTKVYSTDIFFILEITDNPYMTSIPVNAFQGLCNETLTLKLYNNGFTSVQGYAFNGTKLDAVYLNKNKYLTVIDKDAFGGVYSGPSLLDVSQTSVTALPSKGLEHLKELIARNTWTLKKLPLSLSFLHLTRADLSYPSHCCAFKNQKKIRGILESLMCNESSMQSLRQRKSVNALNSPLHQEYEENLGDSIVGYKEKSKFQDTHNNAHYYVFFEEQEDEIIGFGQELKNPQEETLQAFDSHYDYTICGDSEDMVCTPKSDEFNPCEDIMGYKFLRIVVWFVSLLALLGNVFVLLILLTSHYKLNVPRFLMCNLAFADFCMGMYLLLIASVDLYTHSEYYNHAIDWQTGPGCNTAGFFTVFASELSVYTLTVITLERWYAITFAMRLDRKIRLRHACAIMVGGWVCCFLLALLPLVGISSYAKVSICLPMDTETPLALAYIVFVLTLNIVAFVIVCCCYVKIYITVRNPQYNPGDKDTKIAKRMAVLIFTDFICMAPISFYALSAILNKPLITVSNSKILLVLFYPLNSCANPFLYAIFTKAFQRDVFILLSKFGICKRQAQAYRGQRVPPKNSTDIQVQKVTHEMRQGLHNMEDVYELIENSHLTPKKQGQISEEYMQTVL
Thyrotropin-releasing hormone receptor (Homo sapiens), sequence (P34981 whole entry, looked up): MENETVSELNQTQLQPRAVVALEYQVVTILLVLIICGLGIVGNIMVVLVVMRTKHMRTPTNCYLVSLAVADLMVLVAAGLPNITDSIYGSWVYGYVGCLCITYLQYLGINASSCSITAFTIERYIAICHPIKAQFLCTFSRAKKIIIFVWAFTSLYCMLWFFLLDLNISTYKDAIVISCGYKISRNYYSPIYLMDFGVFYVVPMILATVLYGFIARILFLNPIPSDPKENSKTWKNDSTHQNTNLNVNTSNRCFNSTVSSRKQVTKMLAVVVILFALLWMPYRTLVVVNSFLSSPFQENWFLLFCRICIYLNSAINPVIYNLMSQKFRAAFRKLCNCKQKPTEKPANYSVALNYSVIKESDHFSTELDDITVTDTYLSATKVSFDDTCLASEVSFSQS
Progesterone receptor (Homo sapiens), sequence (P06401 whole entry, looked up): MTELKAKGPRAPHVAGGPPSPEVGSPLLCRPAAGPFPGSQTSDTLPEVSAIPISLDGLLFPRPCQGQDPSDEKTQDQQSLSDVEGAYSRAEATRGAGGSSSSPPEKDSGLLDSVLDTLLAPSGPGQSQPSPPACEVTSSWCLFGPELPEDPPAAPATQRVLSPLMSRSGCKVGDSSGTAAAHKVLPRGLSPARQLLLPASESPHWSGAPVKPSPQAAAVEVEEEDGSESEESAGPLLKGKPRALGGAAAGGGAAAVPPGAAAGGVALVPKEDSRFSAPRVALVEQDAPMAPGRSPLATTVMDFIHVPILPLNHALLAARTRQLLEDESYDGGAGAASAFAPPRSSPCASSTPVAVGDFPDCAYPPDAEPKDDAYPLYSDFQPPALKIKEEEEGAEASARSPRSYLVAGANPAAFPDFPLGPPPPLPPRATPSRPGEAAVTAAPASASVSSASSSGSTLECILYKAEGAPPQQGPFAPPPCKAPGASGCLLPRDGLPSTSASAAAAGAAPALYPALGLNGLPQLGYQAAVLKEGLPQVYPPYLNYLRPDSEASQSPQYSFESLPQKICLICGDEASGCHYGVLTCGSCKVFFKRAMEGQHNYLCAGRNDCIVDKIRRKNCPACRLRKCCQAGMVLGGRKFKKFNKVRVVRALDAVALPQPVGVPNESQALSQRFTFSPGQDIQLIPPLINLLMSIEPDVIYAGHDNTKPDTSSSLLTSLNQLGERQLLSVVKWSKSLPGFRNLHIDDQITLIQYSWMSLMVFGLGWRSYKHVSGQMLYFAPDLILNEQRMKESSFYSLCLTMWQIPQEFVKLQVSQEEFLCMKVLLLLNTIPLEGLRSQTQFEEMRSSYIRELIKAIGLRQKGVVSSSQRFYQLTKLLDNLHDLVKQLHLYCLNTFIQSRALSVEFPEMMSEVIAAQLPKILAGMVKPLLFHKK

`OC1CCCCC1c1ccccc1` (centres undefined): the outcome in test [1], in test [3], in [4], in [10], in [18] and in test [19] was inactive. Also, the Potency result in test [2], in test [5], in [6], in [7], in [8] and in test [9] was “inactive” each time. The Potency result in [11], in [12], in test [13], in test [14], in [15] and in test [16] was “inactive” throughout. Moreover, the Potency entry in [17] was “inactive”.

Take `O=C1CC2CC1C1CCCC21` (centres undefined): the compound was classed as inactive in [1], in test [3], in test [4], in test [10], in test [19] and in test [20]. Also, the Potency entry in test [2], in [5], in test [6], in [8], in test [9] and in test [11] was “inactive” throughout. The Potency result in test [12], in test [13], in [14], in [15], in [16] and in test [17] was “inactive” in each case. Besides, in test [7], the Potency was 27.3 µM (active).

Turning to `CC1=CC(C)C(C=O)CC1` (centres undefined), the compound was called inactive in test [1], in test [3], in test [4], in test [10], in test [18] and in [19]. The Potency entry in [2], in [5], in test [6], in test [8], in test [9] and in test [11] was “inactive” throughout. In addition, the Potency result in test [12], in test [13], in test [14], in test [15] and in test [16] was “inactive” in each case. For the same compound, in test [17], the Potency was 4.9 µM (active).

With `Cc1cc2c(cc1S(N)(=O)=O)S(=O)(=O)CCC2`, the call in test [1], in test [3], in test [4], in test [10], in test [18] and in test [19] was inactive. In addition, in [20], the compound was classed as inactive. In addition, the Potency result in test [2], in [5], in [6], in [8], in [9] and in test [11] was “inactive” in each case. Further, the Potency entry in test [12], in test [13], in test [14], in [15], in [16] and in test [17] was “inactive” in each case.

Turning to `CN1CC(=O)NC1=N`, the outcome in [1], in test [3], in test [4], in [10], in [18] and in test [20] was inactive. Also, the Potency entry in test [2], in [5], in test [6], in test [7], in test [8] and in test [11] was “inactive” throughout. Further, the Potency result in test [12], in test [13], in [14], in [15], in test [16] and in [17] was “inactive” in each case.

`COC(=O)C1=C(C)NC(C)=C(C(=O)OC)C1c1ccccc1[N+](=O)[O-]`: the call in [1], in [3], in [4], in test [10] and in test [19] was inactive. For the same compound, the Potency in [2] is 6.12 µM (active) and 6.68 µM (active); in test [14] it was 23.7 µM (active). Further, the Potency result in [5], in [6], in test [8], in [9], in test [11] and in test [12] was “inactive” each time. Also, the Potency entry in [13], in test [15], in test [16] and in test [17] was “inactive” in each case.

For `CC1(C)CO[C@@H](CC(=O)O)CN1`, the compound was called inactive in test [1], in test [3], in test [4], in test [10], in [18] and in test [19]. Besides, in test [20], the outcome was inactive. Besides, the Potency result in test [2], in test [5], in [6], in test [8], in test [9] and in test [11] was “inactive” in each case. In addition, the Potency result in test [12], in test [13], in test [14], in [15], in test [16] and in test [17] was “inactive” each time.

(Values after PubChem BioAssay (Tox21).)
